# RXFP1 ag: qHTS Assay for Agonists of the Relaxin Receptor RXFP1 | actives 0.3% (n = 370,000) | HEK293T-RXFP1 cAMP TR-FRET, 30 min; response scale: percent of porcine relaxin response, buffer zero | Relaxin receptor 1 (Homo sapiens), Q9HBX9 | Potency, µM (series often up to 57.5 µM), for inactives: top-dose activation, hits mostly activators | AID 2676, 2010; active = well fitted activation curve with a large enough effect; inconclusive = small, poorly fitted or top-dose-only effect; note: potency is the fitted concentration of half-maximal effect; % is set by controls: 0 for no effect and ±100 for the full control effect; nearly all actives have a fitted effect of over 60% in size
# Target sequence (Q9HBX9 whole entry, looked up): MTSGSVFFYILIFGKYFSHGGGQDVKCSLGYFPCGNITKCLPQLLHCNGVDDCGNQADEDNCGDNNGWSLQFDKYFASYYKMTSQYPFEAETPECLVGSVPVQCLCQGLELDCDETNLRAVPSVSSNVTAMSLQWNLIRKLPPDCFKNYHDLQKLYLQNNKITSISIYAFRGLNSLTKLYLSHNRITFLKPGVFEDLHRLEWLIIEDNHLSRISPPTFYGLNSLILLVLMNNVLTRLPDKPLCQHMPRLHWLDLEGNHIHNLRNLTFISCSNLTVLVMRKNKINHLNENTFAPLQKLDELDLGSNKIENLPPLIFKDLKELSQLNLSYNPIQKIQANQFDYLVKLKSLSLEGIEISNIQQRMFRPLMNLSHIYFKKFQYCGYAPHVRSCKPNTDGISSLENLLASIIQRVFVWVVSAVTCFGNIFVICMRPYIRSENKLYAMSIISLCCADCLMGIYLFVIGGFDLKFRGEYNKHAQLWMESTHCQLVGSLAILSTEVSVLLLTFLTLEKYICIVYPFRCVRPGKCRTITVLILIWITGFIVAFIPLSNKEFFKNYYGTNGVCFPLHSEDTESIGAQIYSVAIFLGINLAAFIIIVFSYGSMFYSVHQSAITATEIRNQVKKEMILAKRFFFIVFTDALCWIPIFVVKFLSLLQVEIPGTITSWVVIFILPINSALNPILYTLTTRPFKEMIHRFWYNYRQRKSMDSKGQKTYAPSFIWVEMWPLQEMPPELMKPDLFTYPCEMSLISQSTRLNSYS
#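 Agonist response is measured as cAMP accumulation in an RXFP1-transfected HEK293T line under PDE4 inhibition. Values are scaled between buffer-only and 29 nM porcine relaxin, and EC50s come from standard Hill equation fits.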
# gsp antag: qHTS for Antagonists of gsp, the Etiologic Mutation Responsible for Fibrous Dysplasia/McCune-Albright Syndrome: qHTS. gsp-mutant cells, cAMP HTRF, 30 min. Potency, µM (titrated, usually from 76.9 µM), for inactives: at the top dose activity change, negative = inhibition, actives largely listed as inhibitors. actives 0.4% (n = 340,000). AID 624288, 2012; calls by dose curve; cell line not stated here;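 note: intracellular cAMP measured with PDE inhibitor Ro 20-1724 present during compound exposure; potency is the fitted concentration of half-maximal effect; % is set by controls: 0 for no effect and ±100 for the full control effect; nearly all actives have a fitted effect of over 65% in size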
#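 HTRF cAMP measurement after 30 min RT detection following 30 min, 37C compound treatment alongside […] (added as 300 uM solution) in G418-selected cells seeded at 2000/well and grown 16–24 h.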
# Giardia kill: Small Molecules that selectively kill Giardia lamblia: qHTS. AID 540267, 2011. activity change, % at 7.66 µM, hits read low. Giardia lamblia trophozoite viability. actives 0.15% (n = 340,000); in the data active = activity change below about -80%; inconclusive = between about -30% and that limit;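 note: parasites exposed to compound for two days anaerobically before the ATP read; % is set by controls: 0 for no effect and ±100 for the full control effect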
#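 Killing of trophozoites was scored by loss of ATP luminescence after a 48 hrs anaerobic exposure to compounds at 37 deg C, using 100 cells per well.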
# RXFP1 antagonist: qHTS Assay for Antagonists of the Relaxin Receptor RXFP1. actives 0.59% (n = 350,000). HEK293-RXFP1, relaxin-stimulated cAMP HTRF, 30 min; active compounds read low. activity change, negative = inhibition, % at 57.5 µM. Relaxin receptor 1 (Homo sapiens), Q9HBX9;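 active = activity change of -60% or lower, but not beyond a set lower limit; inconclusive = change between -60% and -40%, or beyond the set limit; inactive = change above -40%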; note: % is set by controls: 0 for no effect and ±100 for the full control effect
# FBPA coupling cs: qHTS Assay for Inhibitors of Fructose-1,6-bisphosphate Aldolase from Giardia Lamblia: Coupling assay counterscreen. activity change, negative = inhibition, % at 58.2 µM, hits read low. coupling enzyme system counterscreen, AmpLite Red fluorescence. actives 0.67% (n = 290,000). AID 2472, 2010; in the data active = activity change below about -30%; note: % is set by controls: 0 for no effect and ±100 for the full control effect
#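 Fluorescence at 525 nm excitation and 598 nm emission measured inhibition of the coupled detection system without aldolase. Compounds (at 57.5 uM final) were preincubated 10 min at room temperature with coupling enzyme reagent before a 20 min substrate/AmpLite Red step.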
# gsp ag: qHTS for Agonist of gsp, the Etiologic Mutation Responsible for Fibrous Dysplasia/McCune-Albright Syndrome: qHTS | gsp mutant cells, cAMP HTRF, 30 min | Potency, µM (doses to about 76.9 µM), inactives show at the highest dose activation (cAMP increase), most hits filed as activators | actives 0.13% (n = 340,000); active = well fitted activation curve with a large enough effect; inconclusive = small, poorly fitted or top-dose-only effect, or another doubt; inactive = no such curve, though single readings can be large or run the other way; cell line not stated here;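 note: phosphodiesterase inhibitor Ro 20-1724 added with compounds to block cAMP breakdown; potency is the fitted concentration of half-maximal effect; nearly all actives have a fitted effect of over 60% in size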
#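 Cells stably selected in G418 were plated at 2000/well, grown 16-24 hr, then given compounds in DMSO with the PDE inhibitor […] (300 uM solution added) for 30 min at 37C; cAMP was read by HTRF.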
# An asterisk follows results filed as active; ? = inconclusive; / = no result given; ! = not active in a repeat; [ ] = another dose, or the depositor's remark. Only some compounds are listed: those with a hit (about 1.6% of all), similar ones and a draw of the others.
SMILES,RXFP1 ag,gsp antag,Giardia kill,RXFP1 antagonist,FBPA coupling cs,gsp ag
O=C(CCN1C(=O)/C(=C/c2ccccc2Cl)SC1=S)NNC(=O)c1ccccc1O,-3.8%,-22.7%,-21.4,-70.6*,3.6,-16.0%
O=C1C=C(c2ccccc2)C(=O)N1Nc1ccccc1,0.6%,16.5%,5.3,-108.5*,0.7,-3.7%
COc1cc(C(=O)Nc2ccc(C)cn2)ccc1OCC(=O)N1CCOCC1,-1.1%,-4.3%,-13.6,1.2,/,29.3%
O=C(OCCN1C(=O)c2ccccc2C1=O)c1cc(S(=O)(=O)N2CCOCC2)ccc1Cl,3.4%,0.6%,4.1,0.7,1.5,-43.4%
Cc1cc(NC(=O)CSc2nc(CCC3CCCC3)nc3ccccc23)no1,7.6%,8.3%,3.2,3.5,1.4,9.6%
O=[N+]([O-])c1ccc(O)c(C=Nc2ccc3c(c2)OCCO3)c1,-3.6%,-0.2%,4.8,-8.0,-0.1,-4.6%[15.4 µM]
Cc1ccc(NC(=O)CN(C)CC(=O)Nc2ccc(F)c(Cl)c2)cc1,0.4%,9.4%,3.6,-3.1,-1.8,-14.4%
CCOC(=O)c1ccc(NC(=O)/C=C/c2cccs2)cc1,0.5%,?,8.4,-101.5*,-2.6,?
Cc1ccc(/C=C2\SC(=S)N(CCC(=O)NNS(=O)(=O)c3ccccc3)C2=O)cc1,-138.9%,50.1µM*,18.1,-5.6,0.7,-13.6%[15.4 µM]
CC(NC(=O)C1CCC(CNc2c(N3CCCCC3)c(=O)c2=O)CC1)c1ccccc1 (stereo not given),-2.9%,-2.1%,17.7,-8.2,3.1,-6.7%[15.4 µM]
CCCOc1cc(N)ccc1C(=O)OCCN(CC)CC,-1.6%,0.2%,4.2,/,-1.9,/
CCCOc1ccc(N)cc1N,0.9%,?,13.9,-2.0,-66.0*,-42.0%
CC1(OC(=O)C2CCCC2)C(=O)C=C2C=C(c3ccsc3)N(CC3CC3)C=C2C1=O (stereo not given),1.1%,-15.9%,-16.8,/,-34.5*!,/
CCOc1cc(C2CC(=O)N3CN(C4CCCCC4)CSC3=C2C#N)ccc1O (stereo not given),8.9%,-12.1%,-16.8,-4.4,-35.2*,-15.9%
Cc1cn2c(=O)cc(COC(=O)c3cccc(NC(=O)C(C)Oc4ccccc4)c3)nc2s1 (stereo not given),12.3%,/,/,3.1,/,/
CCCC(=O)N1CCN(c2ccc(NC(=O)c3ccc([N+](=O)[O-])o3)cc2)CC1,-1.9%,-22.1%,-81.6*,3.2,-3.7,-29.2%[15.4 µM]
COc1cc(C2Nc3c(F)cccc3C3C=CCC32)cc(Br)c1OC (stereo not given),-1.8%,1.5%,7.5,-64.6*,-2.1,-4.0%
CC1CCN(C(=O)c2cc3c(ccc4ccccc43)o2)CC1,1.2%,-11.0%,-26.0,-60.2*,/,12.6%
CCOC(=O)c1ccccc1NC(=O)c1cnc(N2CCOCC2)c2ccccc12,3.4%,/,/,-15.7,/,/
COc1ccc(Cl)cc1C(=O)Nc1ccc(NC(C)=O)cc1,1.1%,35.5µM*,-2.9,-0.3,0.3,-13.6%
C=C(C)COc1ccc(-c2[nH]ncc2-c2ccccc2)c(O)c1,-0.3%,2.8%,-2.4,-29.8,-1.3,12.2%
O=[N+]([O-])c1cc(CN2CCCC2)c2cccnc2c1O,-1.3%,9.6%,10.4,/,-35.1*,2.9%
CC(C)(C)c1cc(C(=O)CCN2CCOCC2)cc(C(C)(C)C)c1O,-0.4%,11.7%,-5.2,-82.7*,0.2,11.1%[15.4 µM]
CC(C)(C)C(=O)[C@@H]1[C@@H]2C(=O)N(C3CCCCC3)C(=O)[C@@H]2[C@H]2c3ccccc3C=CN12,-0.6%,-7.4%,31.8,-2.3,-23.9,12.7%
CCCCC[C@H](O)/C=C/C1=C(C/C=C\CCCC(=O)O)C(=O)CC1,/,/,/,/,0.8,/
SMILES,RXFP1 ag,gsp antag,Giardia kill,RXFP1 antagonist,FBPA coupling cs,gsp ag
Cc1sc2nc(SCc3ccc(C(=O)O)cc3)n(Cc3ccco3)c(=O)c2c1C,6.4%,25.1µM*,6.4,-25.2,13.3,-9.2%[15.4 µM]
O=C(CN1C(=O)/C(=C/c2ccc(F)cc2)SC1=S)NC1C=CS(=O)(=O)C1 (stereo not given),-3.2%,-0.6%,1.1,-18.4,-2.6,-5.3%
CCN(CC)c1ccc(C(=O)O)cc1,-0.6%,2.0%,6.6,7.2,-1.1,-36.9%
Cc1ccsc1/C=N/NC(=O)c1ccc(Cn2cc(Br)cn2)o1,-0.7%,-9.5%,20.5,-3.7,1.6,-53.4%
NC(=NC1CCCCC1)NS(=O)(=O)c1ccccc1,-3.0%,8.5%,-9.3,1.4,-4.1,-5.7%[15.4 µM]
COc1ccc(C(=O)NCC(=O)n2nc(C)cc2C)cc1OC,0.0%,8.8%,-4.1,-3.9,0.8,10µM*
COc1ccc(-c2nc(-c3ccncc3)no2)cc1,4.8%,10.2%,-2.6,-2.4,3.3,-7.0%
Oc1ccc(/C=N/N(Cc2ccccc2)c2ccccc2)c(O)c1O,-0.6%,7.8%,8.8,-92.4*,-28.3,3.1%[15.4 µM]
O=C(N=Nc1c(O)[nH]c2ccc([N+](=O)[O-])cc12)c1ccccc1[N+](=O)[O-],-0.7%,-25.5%,-0.6,-1.4,1.7,-23.2%
CC1(C)OC(=O)C2(Cc3ccc(Br)cc3N3CCCCC32)C(=O)O1 (stereo not given),/,/,46.9,/,/,/
Cc1cc(C)c2c(=O)n3c(nc2c1)C(Cc1ccc(O)cc1)NC(=O)c1cc2ccccc2cc1-3 (stereo not given),/,/,/,-13.8,/,-39.9%
CC(C)(C)c1ccc(C(=O)Nc2sc3c(c2C#N)CCC(C(C)(C)C)C3)cc1 (stereo not given),0.1%,/,/,/,/,/
O=C(Nc1ccc(F)cc1)c1nc(S(=O)(=O)Cc2ccccc2)ncc1Cl,-2.4%,39.8µM*,-1.8,-104.8*,/,-36.8%
CC(Oc1ccccc1)C(=O)NC1CCCCCCC1 (stereo not given),-2.0%,1.6%,6.9,-15.2,/,-22.5%
CCOc1ccccc1C(=O)NC(C(=O)N(C)c1c(N)n(Cc2ccccc2)c(=O)[nH]c1=O)C(C)C (stereo not given),/,-4.6%,14.0,-4.9,/,-5.4%[15.4 µM]
Cc1oc2cc3oc(=O)c(CC(=O)N[C@H](C(=O)N[C@@H](C(=O)O)c4ccccc4)C(C)C)c(C)c3cc2c1C,5.6%,50.1µM*,-5.9,/,3.8,/
Cc1nc2ccc(NC(=S)NC3CC3)cc2nc1C,7.3%,11.5%,3.7,7.4,-5.0,3.4%
O=C1N/C(=N/N=C/c2ccco2)SC1Cc1ccccc1 (stereo not given),-1.5%,-2.9%,-13.9,-6.0,1.3,-10.4%
COc1cccc(OC)c1OCCN(C)C,0.6%,4.7%,-0.5,8.0,-33.6*,-4.2%

# Bioassay records as filed in PubChem.
